Reference: PubChem BioAssay (NCATS)
Records with an inconclusive call do not appear. A number with no mark means an inactive call. Active and inactive are the calls of the source. Calls follow the shape of the dose curve; as a rule, active = well fitted curve in the direction sought with a large enough effect; inconclusive = small, poorly fitted or top-dose-only effect, or another doubt; inactive = no such curve, though single readings can be large; an effect the other way counts as inactive or inconclusive.

What was measured:
[1] = BET inhibitor-based combinations targeting novel dependencies in MECOM-rearranged (r) AML: SET-2 cell line (AID 2202231); conditions: SET-2 AML cells viability, CellTiter-Glo luminescence, 48 h; viability: stronger effect = lower value, concentration not given here; also: nearly all actives have a fitted effect of over 35% in size;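 as to viability: plate controls were DMSO treated cells for no effect and wells without cells for full effect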
Outline: (§1)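 Viability of cells (500 per well) is scored by luminescent CellTiter-Glo at 48 hr post-dosing. Eleven-point titrations are normalized to DMSO and empty controls and reduced to AUC values.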

[2] = BET inhibitor-based combinations targeting novel dependencies in MECOM-rearranged (r) AML: OCI-AML3 cell line (AID 2202232); conditions: CellTiter-Glo luminescence, 48 h; Potency: OCI-AML3 viability; series mostly up to 46 µM; also: nearly all actives have a fitted effect of over 35% in size
Outline: as §1

[3] = BET inhibitor-based combinations targeting novel dependencies in MECOM-rearranged (r) AML: HNT-34 cell line (AID 2202234); conditions: HNT-34 AML viability, CellTiter-Glo luminescence, 48 h; series mostly up to 46 µM; also: nearly all actives have a fitted effect of over 35% in size
Outline: (§2)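 Using pin-tool transfer, drugs were added in 11 doses to cells (500/well), incubated 48 hr, and assessed with CellTiter-Glo. Z-AUC is a mean-centring transformation applied separately to each screened line.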

[4] = BET inhibitor-based combinations targeting novel dependencies in MECOM-rearranged (r) AML: UCSD-AML1 cell line (AID 2202235); conditions: UCSD-AML1 AML cells viability, CellTiter-Glo, 48 h; series mostly up to 46 µM; also: nearly all actives have a fitted effect of over 40% in size
Outline: as §2

[5] = BET inhibitor-based combinations targeting novel dependencies in MECOM-rearranged (r) AML: AML-191 cell line (AID 2202236; also: nearly all actives have a fitted effect of over 35% in size); conditions: AML-191 viability, CellTiter-Glo luminescence, 48 h; series mostly up to 46 µM
Outline: as §1

[6] = BET inhibitor-based combinations targeting novel dependencies in MECOM-rearranged (r) AML: AML-194 cell line (AID 2202237; also: nearly all actives have a fitted effect of over 40% in size); conditions: AML-194 (MECOM-r AML) viability, CellTiter-Glo, 48 h; series mostly up to 46 µM
Outline: as §1

[7] = BET inhibitor-based combinations targeting novel dependencies in MECOM-rearranged (r) AML: MV-4-11 cell line (AID 2202233); conditions: MV-4-11 AML viability, CellTiter-Glo luminescence, 48 h; series mostly up to 46 µM; also: nearly all actives have a fitted effect of over 45% in size
Outline: as §2
Potency is read from the fitted curve at half-maximal effect.

Compound	viability [1]	Potency [2]	Potency [3]	Potency [4]	Potency [5]	Potency [6]	Potency [1]	Potency [7]
CCCCC[C@H](O)/C=C/[C@H]1[C@H](O)CC(=O)[C@@H]1CCCCCCC(=O)O	103%	9.34 µM (active)	16.6 µM (active)	11.8 µM (active)	inactive	inactive	–	–
CCS(=O)(=O)Nc1ccc(Oc2ccc(F)cc2F)c(-c2cn(C)c(=O)c3[nH]ccc23)c1	–	0.0118 µM (active)	0.0742 µM (active)	0.132 µM (active)	0.0742 µM (active)	0.0833 µM (active)	0.0525 µM (active)	–
C[C@H]1O[C@H](O[C@H]2[C@H](O)[C@@H](O)[C@@H](O[C@H]3[C@H](O)[C@@H](O)C(O)O[C@@H]3CO)O[C@@H]2CO)[C@H](O)[C@@H](O)[C@@H]1N[C@H]1C=C(CO)[C@@H](O)[C@H](O)[C@H]1O (stereo not given in full)	101%	inactive	inactive	inactive	–	inactive	–	–
COc1ccnc(CS(=O)c2nc3ccc(OC(F)F)cc3[nH]2)c1OC (stereo not given)	114%	23.5 µM (active)	inactive	–	inactive	inactive	–	–
COc1cc([C@@H](CC(=O)O)c2ccc(C)c(CN3C[C@@H](C)Oc4ccccc4S3(=O)=O)c2)cc2nnn(C)c12	67.3%	inactive	inactive	inactive	inactive	inactive	–	–
O=C(CCCCCCNC(=O)c1cnc(N(c2ccccc2)c2ccccc2Cl)nc1)NO	–	7.42 µM (active)	9.34 µM (active)	9.34 µM (active)	7.42 µM (active)	10.5 µM (active)	9.34 µM (active)	–
O=C(C[C@@H]1C/C=C\CCC(=O)O[C@H](c2ccccc2)CNC1=O)NCc1ccc(Cl)cc1	117%	inactive	–	–	–	inactive	–	inactive
COC1CC(C(=O)c2ccc3c(N)ncc(-c4ccc(-c5cnn(C)c5)cc4)c3n2)C1 (stereo not given)	92.9%	8.33 µM (active)	–	–	–	11.8 µM (active)	–	2.95 µM (active)
Nc1ccc(F)cc1NC(=O)c1ccc(CNC(=O)/C=C/c2cccnc2)cc1	–	4.17 µM (active)	4.17 µM (active)	5.25 µM (active)	16.6 µM (active)	14.8 µM (active)	13.2 µM (active)	–
OCCn1cc(-c2ccc3c(c2)CC/C3=N\O)c(-c2ccncc2)n1	102%	2.35 µM (active)	–	inactive	–	–	–	–
O=C(O)CC(C(=O)O)n1c(O)c(C2=c3cc(Br)ccc3=NC2=O)sc1=S (stereo not given)	100%	inactive	inactive	inactive	inactive	inactive	–	–
NC(=S)N/N=C/c1ncccc1N	–	5.25 µM (active)	16.6 µM (active)	5.9 µM (active)	23.5 µM (active)	20.9 µM (active)	16.6 µM (active)	–
Cc1oc(=O)oc1CN1CCN(c2cc3c(cc2F)c(=O)c(C(=O)O)c2n3C(C)S2)CC1 (stereo not given)	116%	inactive	inactive	inactive	inactive	inactive	–	–
CCN1CCN(Cc2ccc(-c3cc4c(N[C@H](C)c5ccccc5)ncnc4[nH]3)cc2)CC1	–	20.9 µM (active)	2.63 µM (active)	–	18.6 µM (active)	26.3 µM (active)	23.5 µM (active)	–
CO[C@@]12[C@H](COC(N)=O)C3=C(C(=O)C(C)=C(N)C3=O)N1C[C@@H]1N[C@@H]12	95%	inactive	inactive	inactive	inactive	–	–	–
Cc1cc(C)c2c(c1)[C@@H](N(Cc1cc(C(F)(F)F)cc(C(F)(F)F)c1)c1nnn(C)n1)CCCN2CC1CCC(C(=O)O)CC1 (stereo not given in full)	101%	8.33 µM (active)	18.6 µM (active)	inactive	–	inactive	–	–
C[C@@H](O[C@H]1OCCN(Cc2n[nH]c(=O)[nH]2)[C@@H]1c1ccc(F)cc1)c1cc(C(F)(F)F)cc(C(F)(F)F)c1	–	18.6 µM (active)	18.6 µM (active)	–	16.6 µM (active)	–	20.9 µM (active)	–
CCCCC(=O)OCC(=O)[C@]1(O)Cc2c(O)c3c(c(O)c2[C@@H](O[C@H]2C[C@H](NC(=O)C(F)(F)F)[C@H](O)[C@H](C)O2)C1)C(=O)c1c(OC)cccc1C3=O	–	0.59 µM (active)	1.86 µM (active)	0.833 µM (active)	1.66 µM (active)	2.63 µM (active)	4.17 µM (active)	–
CC1(C)CC[C@]2(C(=O)O)CC[C@]3(C)C(=CC[C@@H]4[C@@]5(C)C[C@@H](O)[C@H](O)C(C)(C)[C@@H]5CC[C@]43C)[C@@H]2C1	102%	inactive	inactive	inactive	inactive	inactive	–	–
